Laboratory results: PubChem BioAssay (NCI)
About 83,000 compounds went through this panel and 20% of them were active in at least one assay; those are over-represented in the sample as a whole.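 Results are percent growth after 48 hours of single-concentration exposure. 100 means growth as in untreated cells, lower positive values show inhibition; negative values down to -100 show cell death.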 Active and inactive are the calls of the source. Rule for the calls: active = growth percent below 10; inactive = the rest.

Assays:
Test in all cases: NCI-60 one-dose screen, 48 h (100 = growth as untreated, 0 = no growth, -100 = all killed)
HCT-15 colon = details: 10 µM unless noted
HT29 colon = details: 10 µM unless noted
SNB-75 CNS = details: 10 µM unless noted
SNB-19 CNS = details: 10 µM unless noted
U251 CNS = details: 10 µM unless noted
PC-3 prostate = details: 10 µM unless noted
UACC-62 melanoma = details: 10 µM unless noted
LOX IMVI melanoma = details: 10 µM unless noted
SK-MEL-28 melanoma = details: 10 µM unless noted
EKVX NSCLC = details: 10 µM unless noted
SN12C renal = details: 10 µM unless noted
TK-10 renal = details: 10 µM unless noted
ACHN renal = details: 10 µM unless noted
CAKI-1 renal = details: 10 µM
CCRF-CEM leukemia = details: 10 µM unless noted
MOLT-4 leukemia = details: 10 µM unless noted
SK-MEL-2 melanoma = details: 10 µM unless noted
UO-31 renal = details: 10 µM unless noted
A498 renal = details: 10 µM unless noted
SK-MEL-5 melanoma = details: 10 µM unless noted

Measured: growth

CC1(COc2ccc3ncc(C#Cc4cncc(C(=O)Nc5cc(C(C)(C)C)on5)c4)n3n2)COC1
inactive: HCT-15 colon 26% | HT29 colon 101% | SNB-75 CNS 12.8% | SNB-19 CNS 60.9% | U251 CNS 29% | PC-3 prostate 43.4% | UACC-62 melanoma 29.6% | LOX IMVI melanoma 11% | SK-MEL-28 melanoma 51.4% | EKVX NSCLC 41.5% | SN12C renal 30.4% | TK-10 renal 91.6% | ACHN renal 30.6% | CAKI-1 renal 35.4% | CCRF-CEM leukemia 39.5% | MOLT-4 leukemia 45.6%

CC1OC(O[C@@H]2C(O)C(CO)OC(O[C@H]3COC(O[C@H]4CC[C@]5(C)[C@H]6CC[C@]78OC[C@@]9(CC[C@](C)(C=O)C[C@H]97)[C@H](O)C[C@@]8(C)[C@]6(C)CC[C@H]5C4(C)C)[C@@H](OC4OC(CO)[C@@H](O)[C@@H](O)[C@@H]4O)[C@@H]3O)[C@H]2OC2OC[C@@H](O)[C@@H](O)[C@@H]2O)[C@@H](O)[C@@H](O)[C@H]1O (stereo not given in full)
inactive: HCT-15 colon 83.7% | EKVX NSCLC 22.2% | TK-10 renal 29.5%
active: HT29 colon 6.44% | SNB-75 CNS -65.2% | SNB-19 CNS -49.2% | U251 CNS -87.5% | PC-3 prostate -80.5% | LOX IMVI melanoma -5.38% | SK-MEL-2 melanoma -35.2% | UO-31 renal -93.6% | ACHN renal -82.2% | CAKI-1 renal -80.7% | A498 renal -89.3% | CCRF-CEM leukemia 4.93% | MOLT-4 leukemia -36%

C#C[C@]1(O)CC[C@H]2[C@@H]3CC=C4c5sc(C6CC6)nc5CC[C@]4(C)[C@H]3CC[C@@]21C
inactive: HCT-15 colon 50.4% | HT29 colon 70.2% | SNB-75 CNS 94.8% | SNB-19 CNS 90% | U251 CNS 66.3% | SK-MEL-5 melanoma 93.5% | UACC-62 melanoma 67.7% | LOX IMVI melanoma 62.6% | SK-MEL-28 melanoma 69.3% | SK-MEL-2 melanoma 90% | EKVX NSCLC 80.1% | SN12C renal 86.1% | TK-10 renal 124% | ACHN renal 91.4% | CAKI-1 renal 79.6% | A498 renal 99.9% | CCRF-CEM leukemia 58.7% | MOLT-4 leukemia 46.8%

CCOC(=O)c1c(Nc2ccccc2)nn2c(-c3ccc(Br)cc3)ccnc12
inactive: HCT-15 colon 66.4% | HT29 colon 76.7% | SNB-75 CNS 65.2% | SNB-19 CNS 56.8% | U251 CNS 66.3% | PC-3 prostate 80.9% | UACC-62 melanoma 79.3% | LOX IMVI melanoma 56.4% | SK-MEL-28 melanoma 78.3% | EKVX NSCLC 81.5% | SN12C renal 68.3% | UO-31 renal 65.1% | TK-10 renal 90.6% | ACHN renal 34% | CAKI-1 renal 57.6% | CCRF-CEM leukemia 85.8% | MOLT-4 leukemia 87.6%

COc1ccc(C(=O)c2c(N)c(C#N)cn2-c2cccc(OC)c2)cc1
inactive: HCT-15 colon 19.8% | SNB-19 CNS 26.8% | U251 CNS 33.8% | SK-MEL-5 melanoma 35.1% | UACC-62 melanoma 18.8% | LOX IMVI melanoma 37.9% | SK-MEL-28 melanoma 45.8% | SK-MEL-2 melanoma 28.8% | EKVX NSCLC 38.7% | SN12C renal 32.4% | UO-31 renal 33.8% | TK-10 renal 69.2% | ACHN renal 38.5% | CAKI-1 renal 30.5% | CCRF-CEM leukemia 18.1% | MOLT-4 leukemia 29.3%
active: HT29 colon 7.88% | SNB-75 CNS -23.4% | A498 renal -1.17%

N#Cc1ccc(S(=O)(=O)Nc2ccc(-c3cnc(N)[nH]3)cc2)cc1
inactive: HCT-15 colon 96.7% | HT29 colon 98.5% | SNB-75 CNS 106% | SNB-19 CNS 94.1% | U251 CNS 98.3% | SK-MEL-5 melanoma 100% | UACC-62 melanoma 92.4% | LOX IMVI melanoma 97.9% | SK-MEL-28 melanoma 97.1% | EKVX NSCLC 105% | SN12C renal 102% | UO-31 renal 89.7% | TK-10 renal 98.6% | ACHN renal 99.7% | CAKI-1 renal 92.3% | A498 renal 101% | CCRF-CEM leukemia 98.2%

Nc1n[nH]c2cccc(C#Cc3cccc(NC(=O)c4cccc(OC(F)(F)F)c4)c3)c12
inactive: HCT-15 colon 41.3% | HT29 colon 36.1% | SNB-75 CNS 47.7% | SNB-19 CNS 81.3% | U251 CNS 59.3% | PC-3 prostate 68.3% | UACC-62 melanoma 30.1% | LOX IMVI melanoma 16.9% | SK-MEL-28 melanoma 30.3% | EKVX NSCLC 91% | SN12C renal 39.7% | TK-10 renal 97.1% | ACHN renal 31.7% | CAKI-1 renal 48.3% | A498 renal 56.4% | CCRF-CEM leukemia 76.2% | MOLT-4 leukemia 35.4%

CCc1ccc(NC(=O)N[C@@H](Cc2cccc(F)c2)C(=O)N[C@@H]2C(=O)N3CCC[C@H]3C(=O)N3CCCC[C@H]3C(=O)N[C@@H](C)C(=O)N3C[C@H](C)C[C@H]3C(=O)O[C@H]2C)c(F)c1
inactive: HCT-15 colon 11.6% | HT29 colon 20.1% | SNB-75 CNS 20.8% | SNB-19 CNS 27.5% | U251 CNS 31.1% | PC-3 prostate 15.1% | UACC-62 melanoma 21.1% | LOX IMVI melanoma 14.1% | SK-MEL-28 melanoma 36.1% | EKVX NSCLC 31.1% | SN12C renal 21% | TK-10 renal 50.3% | ACHN renal 27.4% | CAKI-1 renal 17.8% | CCRF-CEM leukemia 33.9% | MOLT-4 leukemia 32%

O=C1C[C@@H](c2ccccc2)Oc2c(Cc3ccccc3O)c(O)c(Cc3cc(Cc4cc(Cc5ccccc5O)ccc4O)ccc3O)c(O)c21
inactive: HCT-15 colon 104% | HT29 colon 128% | SNB-75 CNS 72.7% | SNB-19 CNS 99.7% | U251 CNS 93.7% | SK-MEL-5 melanoma 98.6% | UACC-62 melanoma 72.7% | LOX IMVI melanoma 87.2% | SK-MEL-28 melanoma 114% | SK-MEL-2 melanoma 110% | EKVX NSCLC 93.2% | SN12C renal 100% | UO-31 renal 66.6% | TK-10 renal 147% | ACHN renal 94.4% | CAKI-1 renal 75.5% | A498 renal 98.3% | CCRF-CEM leukemia 91.5% | MOLT-4 leukemia 76.3%

CCN1C(=O)N(CC)C2SC(N/N=C/c3ccc(OC)cc3)=NC21 (stereo not given)
inactive: HCT-15 colon 12% | HT29 colon 15.1% | SNB-75 CNS 27.3% | SNB-19 CNS 23% | U251 CNS 24.5% | UACC-62 melanoma 38.4% | SK-MEL-28 melanoma 60.2% | SK-MEL-2 melanoma 61.4% | EKVX NSCLC 41.8% | SN12C renal 24.3% | UO-31 renal 43.5% | TK-10 renal 72.8% | ACHN renal 31.3% | CAKI-1 renal 48.7% | CCRF-CEM leukemia 13.1% | MOLT-4 leukemia 10.1%
active: SK-MEL-5 melanoma -0.548% | LOX IMVI melanoma 3.58%

COc1ccc(-c2oc3cc(O)cc(O)c3c(=O)c2OC)cc1O
inactive: HCT-15 colon 33.2% | HT29 colon 57% | SNB-19 CNS 28.2% | U251 CNS 15.6% | PC-3 prostate 24.1% | LOX IMVI melanoma 36.8% | SK-MEL-2 melanoma 13.2% | EKVX NSCLC 38.7% | UO-31 renal 26.2% | TK-10 renal 52.3% | ACHN renal 34.1% | CAKI-1 renal 14.9% | MOLT-4 leukemia 21.4%
active: SNB-75 CNS -24.3% | A498 renal -6.41% | CCRF-CEM leukemia 2.67%

COc1ccc(S(=O)(=O)NCCCNc2nccc(-n3cnc4ccccc43)n2)cc1
inactive: HCT-15 colon 92.3% | HT29 colon 99.7% | SNB-75 CNS 88.2% | SNB-19 CNS 100% | U251 CNS 94.5% | PC-3 prostate 89.7% | UACC-62 melanoma 76.3% | LOX IMVI melanoma 93.4% | SK-MEL-28 melanoma 106% | EKVX NSCLC 84.4% | SN12C renal 92.4% | UO-31 renal 67.2% | TK-10 renal 103% | ACHN renal 88.2% | CAKI-1 renal 68.8% | A498 renal 81.9% | CCRF-CEM leukemia 91.4% | MOLT-4 leukemia 77%

Clc1ccc(-c2csc(N/N=C/c3nc4ccccc4n3C3CC3)n2)cc1
inactive: HCT-15 colon 90.5% | HT29 colon 99.8% | SNB-75 CNS 82.4% | SNB-19 CNS 98.3% | U251 CNS 97.2% | PC-3 prostate 98.4% | UACC-62 melanoma 98.4% | SK-MEL-28 melanoma 101% | SK-MEL-2 melanoma 106% | EKVX NSCLC 92.2% | SN12C renal 104% | UO-31 renal 84.3% | TK-10 renal 85.6% | ACHN renal 104% | CAKI-1 renal 89.7% | A498 renal 108% | CCRF-CEM leukemia 93.7% | MOLT-4 leukemia 98.2%

COC(=O)c1c(C(=O)OC)c2n(CC(=O)Nc3cccc4cccnc34)c3ccccc3n2c1C(=O)c1ccc(C)cc1
inactive: HCT-15 colon 97.6% | HT29 colon 102% | SNB-75 CNS 101% | SNB-19 CNS 91.1% | U251 CNS 97.7% | SK-MEL-5 melanoma 96.4% | UACC-62 melanoma 84.6% | LOX IMVI melanoma 98.9% | SK-MEL-28 melanoma 110% | SK-MEL-2 melanoma 102% | EKVX NSCLC 97.4% | SN12C renal 92.5% | UO-31 renal 75.7% | TK-10 renal 108% | ACHN renal 97.6% | CAKI-1 renal 104% | CCRF-CEM leukemia 95.4% | MOLT-4 leukemia 93.3%

O=C1CSC(=O)N1Cc1cc2ccccc2nc1Cl
inactive: HCT-15 colon 101% | HT29 colon 107% | SNB-75 CNS 84.7% | SNB-19 CNS 99.8% | U251 CNS 97.6% | SK-MEL-5 melanoma 99.7% | UACC-62 melanoma 93.9% | LOX IMVI melanoma 97.4% | SK-MEL-28 melanoma 109% | SK-MEL-2 melanoma 94.7% | EKVX NSCLC 98.7% | SN12C renal 97.4% | UO-31 renal 77.7% | TK-10 renal 98.5% | ACHN renal 104% | CAKI-1 renal 86.1% | A498 renal 106% | CCRF-CEM leukemia 107% | MOLT-4 leukemia 102%

COc1ccc(NC(=O)[C@H](C)N)cc1C(=O)Nc1cccc(-c2cc(=O)c3c(OC)c(OC)c(OC)cc3o2)c1
inactive: HCT-15 colon 49.6% | HT29 colon 69.8% | SNB-75 CNS 84.5% | SNB-19 CNS 65.8% | U251 CNS 56.3% | SK-MEL-5 melanoma 57.9% | UACC-62 melanoma 63.5% | LOX IMVI melanoma 49.8% | SK-MEL-28 melanoma 88.2% | EKVX NSCLC 81.3% | SN12C renal 55.4% | UO-31 renal 29.7% | TK-10 renal 70.7% | ACHN renal 54.2% | CAKI-1 renal 49% | A498 renal 50.9% | CCRF-CEM leukemia 52.9% | MOLT-4 leukemia 51.4%
